# Whole data set: some 18,000 sequences, median “log2 normalized intensity” near 0.39, cut for the highest 2% near 6.6. The entries come from a sample that favours the highest values as a whole.
# Target: T1, HNF4alpha2 (COS-7 nuclear extract) (Homo sapiens, UniProt P41235 1-474)
# T1 sequence: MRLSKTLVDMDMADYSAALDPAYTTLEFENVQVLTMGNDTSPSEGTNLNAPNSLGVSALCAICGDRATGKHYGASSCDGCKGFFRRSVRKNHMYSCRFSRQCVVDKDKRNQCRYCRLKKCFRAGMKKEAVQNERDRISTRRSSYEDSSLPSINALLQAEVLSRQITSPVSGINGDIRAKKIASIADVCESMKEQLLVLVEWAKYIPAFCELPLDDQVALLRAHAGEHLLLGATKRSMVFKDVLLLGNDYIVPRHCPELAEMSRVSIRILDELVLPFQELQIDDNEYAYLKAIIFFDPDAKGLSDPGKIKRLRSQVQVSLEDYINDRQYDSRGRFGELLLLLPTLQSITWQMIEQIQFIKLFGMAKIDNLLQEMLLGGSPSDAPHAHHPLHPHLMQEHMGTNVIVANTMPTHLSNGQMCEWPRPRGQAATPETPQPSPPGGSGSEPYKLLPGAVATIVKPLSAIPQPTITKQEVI
# Test: protein-binding microarray; COS-7 nuclear extract on double-stranded Agilent 4x180k PBM; binding buffer, salt, pH and temperature not given in the material; high values mean tight binding
# Details: chain copies: 2; label: 3' end of strand 1 on the slide; dsDNA, one strand shown
# How it was run: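 Binding signal was defined as the normalized, background-corrected gProcessedSignal reported by Agilent software. It came from nuclear extracts of COS-7 cells transiently transfected with a human HNF4α isoform expression vector, applied to a custom Agilent SurePrint G3 4x180k array. That array held ~44,000 test sequences in quadruplicate as double-stranded ~60-nt oligonucleotides, and bound HNF4α was imaged at 2-µm resolution on an Agilent G2565CA scanner.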
row,Sequence,binding signal [log2 normalized intensity]
1,ATACTTAGGATTTTTGTGCCTCTTTGGTGAGCCTAGGGAGATTAGAGTATCGGTCGA,1.13
2,ACTTTAACCTTTAGATTACTAGGAATTGATGCCTAGGGAGATTAGAGTATCGGTCGA,0.914
3,TTTGCAACCTTTGATAACCTACAACCTTCTGCCTAGGGAGATTAGAGTATCGGTCGA,0.304
4,ACCTTTGCCTTCTTGACATCTCTCTCTGCAGCCTAGGGAGATTAGAGTATCGGTCGA,1.17
5,ACGTGGCAATCATTCTGTCTGCCTTCAGGCGCCTAGGGAGATTAGAGTATCGGTCGA,-0.947
6,TAGCAATAATCTTTGAAATCTGCAAATAGAGCCTAGGGAGATTAGAGTATCGGTCGA,-0.0917
7,ATGATTGACAGGTTATTTCAATTACAAAGCGCCTAGGGAGATTAGAGTATCGGTCGA,1.06
8,TCTTTTCTAAGATATTTGCATAGGCATTGTGCCTAGGGAGATTAGAGTATCGGTCGA,1.94
9,AACTTCTTATCACTTGGTGGACATGGTTCAGCCTAGGGAGATTAGAGTATCGGTCGA,2.02
10,TATCCAATAAAACACTATCTTCTTTCAGTGGCCTAGGGAGATTAGAGTATCGGTCGA,0.883
11,GCAAACCTACCTGAACTTTGCCCCAGAGGAGCCTAGGGAGATTAGAGTATCGGTCGA,5.9
12,CAGCAGGGCACCGCCTCCACACCCCAGCCTGCCTAGGGAGATTAGAGTATCGGTCGA,3.03
13,AGATATCAGAAATGCATGAGTGACCTTTATGCCTAGGGAGATTAGAGTATCGGTCGA,4.97
14,CTGGGAAGATTAAGGAAGGAAGGTGCTTATGCCTAGGGAGATTAGAGTATCGGTCGA,-0.85
15,TCTCTCCCTCCTCCTTTTTTTCCCCTCCCTGCCTAGGGAGATTAGAGTATCGGTCGA,4.61
16,TTCCCTAAGATTCTGGTCAAAGGTCAATGAGCCTAGGGAGATTAGAGTATCGGTCGA,7.36
17,AAGTGACCCTGGTCTTTGCCCTTTCCTAGAGCCTAGGGAGATTAGAGTATCGGTCGA,3.39
18,CTGCGTAACTTACAGTGCACTTTGACCGCTGCCTAGGGAGATTAGAGTATCGGTCGA,7.14
19,CAAAGGGTCAAGTTCAGATCCTGGCCATGCGCCTAGGGAGATTAGAGTATCGGTCGA,0.748
20,TCCTTCAGCGTGAACTTTGACATGAGAGAAGCCTAGGGAGATTAGAGTATCGGTCGA,3.66
21,CTCCTCCCTCAGGGATCTTTGCACTTGATGGCCTAGGGAGATTAGAGTATCGGTCGA,1.32
22,CCTGCATATCCTGACTGCTGACCTTTAAGCGCCTAGGGAGATTAGAGTATCGGTCGA,4.85

row,Sequence,binding signal [log2 normalized intensity]
1,GTAGTGGGGAGGGCATGGACTTTGGAATTAGCCTAGGGAGATTAGAGTATCGGTCGA,7.37
2,TCTTCCTAGGCAATCCCATGACCTTTGTACGCCTAGGGAGATTAGAGTATCGGTCGA,8.78
3,TGAAGCGACCCCTCGAGGCAACCTTTGACCGCCTAGGGAGATTAGAGTATCGGTCGA,8.54
4,TTAATAGAAGAAAGCCCTTTTTGGAATGTGGCCTAGGGAGATTAGAGTATCGGTCGA,0.655
5,CTCATGTGGTCCTAAGACTGACCTTTGATCGCCTAGGGAGATTAGAGTATCGGTCGA,10.1
6,AGAAGCTTGGTATGTCTGATGAATAGAAAGGCCTAGGGAGATTAGAGTATCGGTCGA,0.62
7,CTTACTTGGCCTGTTTGCTGAAGGCCATGCGCCTAGGGAGATTAGAGTATCGGTCGA,0.0452
8,CTTTGGTATGGACTGATATTCAAACAGGTCGCCTAGGGAGATTAGAGTATCGGTCGA,1.31
9,ACAGGGCTTGGGGTGGGGTTGGAGTCCAGAGCCTAGGGAGATTAGAGTATCGGTCGA,1.25
10,CACTTACAAGTGTACAAAGGTCACTTCTGTGCCTAGGGAGATTAGAGTATCGGTCGA,6.32
11,TACTGAAAATGACCTTTGTTCCCTGCACTTGCCTAGGGAGATTAGAGTATCGGTCGA,7.15
12,ATGAACTTTGACCCACCTACATTGATATTCGCCTAGGGAGATTAGAGTATCGGTCGA,4.81
13,CCATTCTTGAGGACAGGCCAAATCCAGTAAGCCTAGGGAGATTAGAGTATCGGTCGA,-0.994
14,GAGGCAGCAAGGTCAAAGTGCGTCCTGTGGGCCTAGGGAGATTAGAGTATCGGTCGA,3.92
15,TAGTAGGGTCAAAGTCTGGATCCGTTAACAGCCTAGGGAGATTAGAGTATCGGTCGA,4.3
16,CCCAGATATCTCTGGTAAACAGCTGACAATGCCTAGGGAGATTAGAGTATCGGTCGA,-0.967
17,TCACAGGTTCCAGCATGGACTTCACAGCCTGCCTAGGGAGATTAGAGTATCGGTCGA,-0.535
18,TAAGACTAACCTTTGACCATCCACGGATGCGCCTAGGGAGATTAGAGTATCGGTCGA,4.62
19,CCGCGACAAGCGTCGCTGAGTGGAGGCCCAGCCTAGGGAGATTAGAGTATCGGTCGA,-0.847
20,AGCGGCCTTCCCCTTTTTCTGTAAAGCTTTGCCTAGGGAGATTAGAGTATCGGTCGA,1.21
21,TTGCTTAAGCATAGCAAAAGTGACCTTTGCGCCTAGGGAGATTAGAGTATCGGTCGA,8.56
22,ATAGGAGGATTTTATTCAGGTGGCCACTGGGCCTAGGGAGATTAGAGTATCGGTCGA,1.03

# Source: paper PMC10726135, “HNF4α isoforms regulate the circadian balance between carbohydrate and lipid metabolism in the liver”
